Results on 35 molecules are retold here after PubChem BioAssay.

Activity calls are given as the source filed them.

NADPH oxidase 4 (Homo sapiens), sequence (Q9NPH5 whole entry, looked up): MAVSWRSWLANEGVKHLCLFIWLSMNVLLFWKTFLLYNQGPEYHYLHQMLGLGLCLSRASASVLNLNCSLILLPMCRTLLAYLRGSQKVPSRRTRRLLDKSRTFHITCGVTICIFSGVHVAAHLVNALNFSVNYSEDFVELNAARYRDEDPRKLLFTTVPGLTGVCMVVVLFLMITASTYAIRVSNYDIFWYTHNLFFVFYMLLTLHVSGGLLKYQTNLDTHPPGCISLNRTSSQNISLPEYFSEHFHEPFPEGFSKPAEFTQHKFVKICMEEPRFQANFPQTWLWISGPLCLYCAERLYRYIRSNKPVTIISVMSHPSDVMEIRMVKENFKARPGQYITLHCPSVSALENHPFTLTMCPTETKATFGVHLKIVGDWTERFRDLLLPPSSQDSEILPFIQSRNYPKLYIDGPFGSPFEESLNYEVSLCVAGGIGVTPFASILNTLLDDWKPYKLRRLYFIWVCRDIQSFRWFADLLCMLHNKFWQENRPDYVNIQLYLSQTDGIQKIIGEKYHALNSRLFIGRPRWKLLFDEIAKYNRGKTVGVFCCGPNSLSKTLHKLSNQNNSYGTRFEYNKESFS

The test has as its target NADPH oxidase 4 (Homo sapiens) (UniProt Q9NPH5). Kind of test: NOX4-dependent H2O2 signal modulators, primary screen, NOX inhibitor project, cell-based, HEK293-NOX4, tetracycline-induced, Amplex Red fluorescence (AID 1160). Particulars: 45 min, higher = more signal, called active from +8 up or from −8 down.
Turning to `COc1ccc(C#Cc2ccc3c(c2)[C@]2(C(=O)N3)[C@H](C(=O)N3CCN(c4ncccn4)CC3)[C@H]3C(=O)O[C@H](c4ccccc4)[C@H](c4ccccc4)N3[C@@H]2c2ccc(O)cc2)cc1`, the z-score is -0.171 (inactive).
Turning to `CCCC[C@H]1C[C@@H]1[C@@H]1N(P(=O)(c2ccccc2)c2ccccc2)[C@](CO)(c2ccccc2)CC12CC2`, the z-score was 1.08 (inactive).
`O=C(N1CCCCC1)[C@]1(CCS(=O)(=O)c2ccccc2)N=C(c2ccc(OCCCO)cc2)O[C@@H]1c1ccccc1`: the z-score was -1.7 (inactive).
Turning to `OCCCc1cc[n+](Cc2cccc(OC(F)(F)F)c2)cc1`, the z-score is -0.285 (inactive).
As to `COc1ccc([Si](C)(C)[C@H]2[C@H](CC(=O)N3CCC[C@H]3CO)O[C@@]3(C(=O)N(Cc4cccc(N5CCC5=O)c4)c4ccccc43)[C@@H]2C)cc1`, the z-score is 0.777 (inactive).
Take `CCCNC(=O)[C@@]1(c2ccc([N+](=O)[O-])cc2)CC(=O)N(CC23CC4CC(CC(C4)C2)C3)[C@@H]1c1ccc(CO)cc1I`: the z-score was -0.037 (inactive).
With `CCCNC(=O)[C@@]1(C)c2ccccc2C(=O)N(Cc2cc(F)cc(C(F)(F)F)c2)[C@H]1c1ccc(CO)cc1` the figure was -1.51 (inactive); with `C=C[C@H](C)[C@H](OC(=O)Nc1ccc(OC)cc1)c1ccc(O)c2ccccc12`, -1.77 (inactive).
On to `O=c1cccc(-c2ccccc2)o1`, for which the z-score was -1.81 (inactive).
`CC1CC/C=C\[C@H]2OC34C=CCN(Cn5nnc6ccccc65)C(=O)[C@H]3N(CCCO)C(=O)[C@@H]4C2C(=O)O1` (stereo not given in full): the z-score is -1.82 (inactive).
With `COc1ccc(C#Cc2ccc3c(c2)[C@]2(C(=O)N3)[C@H](c3ccc(OCCO)cc3)N3[C@H](c4ccccc4)[C@H](c4ccccc4)OC(=O)[C@H]3[C@@H]2C(=O)Nc2nc3ccccc3s2)cc1`, the z-score was 0.74 (inactive).
For the molecule `C=C(C(=O)CC[C@H](OC(=O)c1cccnc1)c1ccccc1OCCO)C(C)C`, the z-score was -0.81 (inactive).
As for `C=CC[C@@]1(C(=O)NCCN2CCOCC2)N=C(c2ccc(OCCCO)cc2)O[C@@H]1c1ccccc1CN=[N+]=[N-]`, the z-score was 0.908 (inactive).
For the molecule `C=CCOC(=O)[C@H]1[C@@H]2C(=O)O[C@@H](c3ccccc3)[C@@H](c3ccccc3)N2[C@@H](c2ccc(OCCOC(=O)[C@@H]3C[C@@H]4C(=O)NCC(=O)N4[C@@H]3c3ccc(O)cc3)cc2)[C@]12C(=O)Nc1ccc(I)cc12`, the z-score is 1.28 (inactive).
To `CCOC(=O)C[C@H]1[C@H](OC(=O)c2ccc(C(=O)c3ccccc3)cc2)[C@@H](NC(=O)c2ccc3ccccc3n2)c2cc(OCCCO)ccc2N1C(=O)c1ccc2ccccc2n1` belongs 0.532 (inactive); to `C=CCC(OC(C)=O)[C@@H]1[C@@H](N(Cc2ccc(-c3cccc(C(F)(F)F)c3)o2)C(=O)Cc2ccc(OC)cc2)c2cc(OCCCO)ccc2N1C(=O)Cc1ccc(OC)cc1` (stereo not given in full), -1.82 (inactive).
As to `C=CCC(OC(C)=O)[C@@H]1[C@@H](N(Cc2ccc(-c3ccccc3)cc2)C(=O)c2ccc(C)cc2)c2cc(OCCCO)ccc2N1C(=O)Cc1ccc(OC)cc1` (stereo not given in full), the z-score was 1.01 (inactive).
On to `C=C(COC)C(=O)CC[C@@H](OC(=O)c1ccccc1-c1ccccc1C(=O)O)c1ccc(CO)o1`, for which the z-score is -1.58 (inactive).
For `CN(C)CCCC[C@@H]1NC(=O)[C@@H]2C[C@H](C(=O)NCCCCCN)[C@H](c3ccc(O)cc3)N2C1=O`, the z-score is -0.159 (inactive).
With `CN(C)CCCN1C(=O)[C@@]2(c3ccc([N+](=O)[O-])cc3)CC(=O)N(C3CCCCC3)[C@@H]2c2ccc(CO)cc21`, the z-score is 0.632 (inactive).
Take `O=C1C2C=CC(C(O)c3cccc4ccccc34)N(n3cnnc3)C2C(=O)N1Cc1ccccc1` (stereo not given): the z-score is 0.0285 (inactive).
In the case of `COCCCNC(=O)[C@]1(Cc2ccccc2N=[N+]=[N-])N=C(c2ccc(OCCCO)cc2)O[C@@H]1c1ccccc1CN=[N+]=[N-]`, the z-score is 0.4 (inactive).
On to `C=C(COC)C(=O)CC[C@H](OC(=O)c1cccnc1)c1ccccc1OCCO`, for which the z-score is 0.0432 (inactive).
Take `CCOC(=O)N1C(c2ccc(OCCCO)cc2)=NC(C(=O)OC)N1C(=O)OCC` (stereo not given): the z-score was 0.403 (inactive).
As to `C=CCOC(=O)[C@H]1[C@@H]2C(=O)O[C@@H](c3ccccc3)[C@@H](c3ccccc3)N2[C@@H](c2ccc(OCCOC(=O)[C@H]3C[C@H]4C(=O)N[C@@H](CCCC[N+](C)(C)C)C(=O)N4[C@H]3c3ccc(O)cc3)cc2)[C@]12C(=O)Nc1ccccc12`, the z-score was 0.928 (inactive).
Turning to `CC(C)N1C(=O)c2ccccc2[C@](C)(C(=O)NCCCN(C)C)[C@@H]1c1ccc(CO)cc1`, the z-score is 0.893 (inactive).
Regarding `C=CCC(OC(C)=O)[C@@H]1[C@@H](N(Cc2ccc(-c3ccccc3)cc2)C(=O)c2ccc(C)cc2)c2cc(OCCCO)ccc2N1C(=O)c1ccc2ccccc2n1` (stereo not given in full), the z-score is 0.729 (inactive).
For `COC(=O)[C@@]1(Cc2ccc(F)cc2)[C@H]2c3cc(C(=O)N4CCCC4)n(Cc4ccc(Cl)c(C(F)(F)F)c4)c3C[C@H]2CN1C(=O)c1ccccc1`, the z-score was 0.705 (inactive).
Turning to `COCCCNC(=O)[C@@]1(Cc2ccccc2I)c2ccccc2C(=O)N(Cc2ccccc2)[C@H]1c1ccc(CO)cc1`, the z-score was 0.779 (inactive).
Consider `CC(=O)NCCCC[C@@H]1NC(=O)[C@@H]2C[C@H](C(=O)NCc3ccc(F)cc3)[C@H](c3ccc(O)cc3)N2C1=O`, for which the z-score is 0.059 (inactive).
Turning to `CCOC(=O)C1=CC[C@@H](c2cccc(Cl)c2)N(S(=O)(=O)c2ccc(C)cc2)[C@H]1c1ccc(C#N)cc1`, the z-score is 1.2 (inactive).
To `CCCNC(=O)[C@@]1(C)c2ccccc2C(=O)N(Cc2cc(C(F)(F)F)cc(C(F)(F)F)c2)[C@H]1c1ccc(CO)cc1` belongs -3.17 (inactive); to `COC(=O)c1c2oc(c1C(=O)OC)C(=O)N[C@H](Cc1ccccc1)Cn1nncc1C1(CCCCC1)NC(=O)N[C@H](CO)CC2`, -2.14 (inactive); to `CN(C)CCCC[C@@H]1NC(=O)[C@@H]2C[C@H](C(=O)NCc3ccc(F)cc3)[C@H](c3cccc(OCCO)c3)N2C1=O`, 1.37 (inactive).
On to `COc1ccc([Si](C)(C)[C@@H]2[C@@H](CCn3cc([C@H](O)c4ccccc4)nn3)O[C@]3(C(=O)N(C)c4ccccc43)[C@H]2C)cc1`, for which the z-score is 0.689 (inactive).
